PubChem BioAssay AID602243 (Broad Institute, 2012)
The other results are listed elsewhere or left out. Activity calls are given as the source filed them. How the calls were made is not given here.

Assay: V. cholerae lux activation without autoinducers – BH1578 luxS cqsA deficient, cherry-pick, plate reader, dose response (AID 602243)
Conditions: V. cholerae BH1578 lux reporter, luminescence, 6 h; series mostly up to 50 µM

| SMILES | outcome |
| --- | --- |
| COc1ccc2[nH]c(=O)c(CNc3ccc(C)c(C)c3)cc2c1 | inactive |
| CCN(CC)c1nc(-c2ccccc2)cc(C(F)(F)F)c1C#N | inactive |
| CCOC(=O)C1(CCOc2ccccc2)CCN(Cc2cc(OC)cc(OC)c2)CC1 | inactive |
| CN(CC(=O)Nc1ccc(OC(F)(F)F)cc1)C(=O)C1CCC1 | inactive |
| COc1ccc(Cl)cc1NC(=O)CN(C)C(=O)CNC(=O)C12CC3CC(CC(C3)C1)C2 | inactive |
| CCc1cccc(C)c1N(C(=O)Cn1c(CO)nc2ccccc21)C(C)COC (stereo not given) | inactive |
| CC(C)CNC(=O)COC(=O)/C=C/c1ccco1 | inactive |
| COc1ccc(CNc2nnnn2C)cc1 | inactive |
| NNC(=O)c1nnn(-c2nonc2N)c1CN1CCCC1 | inactive |
| CC(C)CC(=O)N1CCN(Cc2ccccc2Br)CC1 | inactive |
| COc1ccc(S(=O)(=O)N2CCN(c3cnccn3)CC2)cc1 | inactive |
| CCN(CC(=O)NCc1ccc(Cl)cc1)C(=O)CSc1ccccc1 | inactive |
| O=C(NCc1ccccn1)c1c(O)c2c([nH]c1=O)CCCC2 | inactive |
| CCCS(=O)(=O)N1CCCC(C(=O)N2CCN(c3ccccc3)CC2)C1 (stereo not given) | inactive |
| CCCn1nnnc1NCc1ccc(OC)cc1 | inactive |
